Test results as given in PubChem BioAssay (NCI).
The panel holds about 83,000 compounds, 20% with a hit somewhere; the sample as a whole holds those more often.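 Negative percent growth values reflect cell death: -40 means 40% of the cells present at the start died, and -100 means all died.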 Values without a mark were called inactive. Active and inactive are the calls of the source. Rule for the calls: active = growth percent below 10; inactive = the rest.

Experiments:
Experiment in all cases: NCI-60 one-dose screen, 48 h (100 = growth as untreated, 0 = no growth, -100 = all killed)
Details in all cases: 10 µM unless noted
HCT-15 colon = test system: HCT-15 colon
HT29 colon = test system: HT29 colon
SNB-75 CNS = test system: SNB-75 CNS
SNB-19 CNS = test system: SNB-19 CNS
U251 CNS = test system: U251 CNS
PC-3 prostate = test system: PC-3 prostate
SK-MEL-5 melanoma = test system: SK-MEL-5 melanoma
UACC-62 melanoma = test system: UACC-62 melanoma
LOX IMVI melanoma = test system: LOX IMVI melanoma
SK-MEL-28 melanoma = test system: SK-MEL-28 melanoma
SK-MEL-2 melanoma = test system: SK-MEL-2 melanoma
EKVX NSCLC = test system: EKVX NSCLC
SN12C renal = test system: SN12C renal
UO-31 renal = test system: UO-31 renal
TK-10 renal = test system: TK-10 renal
ACHN renal = test system: ACHN renal
CAKI-1 renal = test system: CAKI-1 renal
A498 renal = test system: A498 renal
CCRF-CEM leukemia = test system: CCRF-CEM leukemia
MOLT-4 leukemia = test system: MOLT-4 leukemia

Compound | growth (HCT-15 colon) | growth (HT29 colon) | growth (SNB-75 CNS) | growth (SNB-19 CNS) | growth (U251 CNS) | growth (PC-3 prostate) | growth (SK-MEL-5 melanoma) | growth (UACC-62 melanoma) | growth (LOX IMVI melanoma) | growth (SK-MEL-28 melanoma) | growth (SK-MEL-2 melanoma) | growth (EKVX NSCLC) | growth (SN12C renal) | growth (UO-31 renal) | growth (TK-10 renal) | growth (ACHN renal) | growth (CAKI-1 renal) | growth (A498 renal) | growth (CCRF-CEM leukemia) | growth (MOLT-4 leukemia)
COc1ccc(/C=C/c2nc(Nc3cccc(NC(C)=O)c3)c3ccccc3n2)cc1 | 70.9% | 85% | 90.5% | 92.4% | 88.5% | 90% | 87.5% | 44.2% | 59.3% | 104% | 91.9% | 94.3% | 89.1% | 68.3% | 92.7% | 78.3% | 67.4% | 9.66% (active) | 82.5% | 87%
COCc1cnccc1NC1CCCCCC1 | 107% | 90.7% | 98.1% | 104% | 103% | 98.1% | 101% | 98.7% | 100% | 110% | 107% | 102% | 99.4% | 86.3% | 94.1% | 108% | 94.4% | 84.4% | 101% | 94.4%
COc1ccc(C/C(=C(\C)c2ccc(OCCN3CCCC3)cc2)c2ccc(OCCN3CCCC3)cc2)cc1 | 11.9% | -58.1% (active) | 83.2% | 72.6% | -39.7% (active) | 50.9% | -48.8% (active) | -55.6% (active) | -92.5% (active) | -86.9% (active) | 102% | 81.3% | 73.8% | 53.4% | 87.3% | 54.1% | 80.7% | – | 0.621% (active) | -17.5% (active)
COc1cccc(-c2nc3occn3c2-c2ccnc(NCCNS(=O)(=O)c3cccc4ccccc34)n2)c1 | 103% | 96.7% | 103% | 97.8% | 108% | 99.6% | 98.8% | 93.7% | 102% | 115% | 107% | 114% | 103% | 85.7% | 123% | 99.6% | 86.6% | – | 123% | 97.4%
COc1ccc(C(=O)CSc2nc(-c3cc(OC)ccc3OC)cc(-c3ccc(Cl)cc3)c2C#N)cc1 | 62.7% | 48.3% | 30.9% | 40.3% | 35.7% | 56.8% | 36.6% | 16.8% | 68.5% | 32.1% | 70.8% | 79.7% | 42.6% | 45.9% | 61.9% | 31% | 64.9% | – | 98.2% | 94.3%
C=C(CBr)[C@@H]1CC[C@]2(COC(C)=O)CC[C@]3(C)[C@H](CC[C@@H]4[C@@]5(C)CCCNC(C)(C)[C@@H]5CC[C@]43C)[C@@H]12 | 24.8% | 29.1% | 79.8% | 64.2% | 37% | 12.9% | 19.9% | 24.8% | 23.5% | 60.7% | 59.4% | 46.9% | 48% | 29.6% | 41.1% | 39.5% | 37.5% | 49.4% | 33.8% | 10.9%
COc1cc2c(c(O)c1Cl)C(=O)c1c(O)cc(C[C@H](C)O)cc1[C@H]2[C@H]1c2cc(C[C@H](C)O)cc(O)c2C(=O)c2c1cc(OC)c(Cl)c2O | 8.82% (active) | 9.65% (active) | -3.83% (active) | 18% | 8.26% (active) | 16.7% | -65.7% (active) | 0.814% (active) | 7.32% (active) | 38.2% | -31.6% (active) | 13.5% | 8.13% (active) | 2.84% (active) | 31.8% | -5.77% (active) | 8.67% (active) | – | 18.6% | 14.9%
Cc1ccc(/C=N/NC(=O)CSc2nc3ccccc3c(=O)n2Cc2ccc(S(N)(=O)=O)cc2)cc1 | 89.3% | 86.3% | 71% | 89.9% | 93.9% | 89.3% | 74.4% | 78.1% | 82.9% | 93.2% | 94% | 90.8% | 97.3% | 80.8% | 106% | 100% | 64% | – | 87.8% | 86.8%
COCCCN1CC(O)=C(c2nc(-c3ccc(C)cc3)cs2)C1=N | 110% | 128% | 154% | 98.6% | 100% | 94.3% | 103% | 103% | 102% | 159% | 113% | 97.3% | 92.9% | 80.6% | 138% | 111% | 96.1% | 93.3% | – | 86.4%
Cc1cc2c(C(=O)NCC#N)cccc2n1-c1nc2c(c(NCc3ccccc3)n1)CCCC2 | -52.8% (active) | -3.71% (active) | -11.4% (active) | -49.1% (active) | -71% (active) | -18.8% (active) | -93.4% (active) | -78.2% (active) | -85% (active) | -28.2% (active) | -44.7% (active) | -18.8% (active) | -67.9% (active) | -84.3% (active) | -17.7% (active) | -4.35% (active) | -2.84% (active) | – | 7.4% (active) | -15.6% (active)
O=C(C1CCC1)N1N=C(c2ccc(-n3ccc(C(F)(F)F)n3)cc2)CC1c1ccc[nH]1 (centres undefined) | 85.6% | 89.8% | 101% | 95.9% | 82.2% | 76.5% | 100% | 90.5% | 92.8% | 104% | 101% | 90.4% | 98.3% | 94.4% | 89.1% | 102% | 91.5% | – | 89.9% | 74.8%
O=C(/C=C/c1c(-c2ccc(Cl)cc2)nn(-c2ccccc2)c1C(F)(F)F)c1ccc(Cl)cc1 | 77.7% | 89.9% | 86.1% | 96.1% | 86.3% | 92.2% | 85.3% | 82.5% | 75% | 103% | 89% | 94.8% | 88.1% | 74.1% | 118% | 90.7% | 90% | – | 85.6% | –
N#C/C(=C\c1ccc(C(F)(F)F)cc1)c1cc2ccccc2[nH]1 | 92.5% | 99.7% | 89% | 102% | 105% | 93.9% | 95.6% | 95.1% | 99.7% | 102% | 96.1% | 97.6% | 99.2% | 92.9% | 140% | 104% | 83.6% | 90.3% | 98.1% | 91.5%
COc1cccc(-c2ccc3c(c2)NC(=O)/C3=C\c2ccc[nH]2)c1 | 20.7% | 23.6% | 44% | 81.6% | 83.5% | 70.1% | 11% | 44.3% | 50.5% | 70.7% | 52.7% | 26.1% | 69.2% | 52.7% | 27.1% | 40.2% | 28.3% | – | 19% | 34.4%
